# Among all 39,000 compounds or so, about 3,300 (8.5%) were called active. The full list was thinned out, with actives kept by preference.
# Test system: HepG2
# Assay: cytotoxicity call (relative viability < 0.9)
# Conditions: 10 µM
row,Structure (SMILES),cytotoxicity call
1,Cc1ccc(S(=O)(=O)N[C@@H](Cc2ccccc2)C(=O)NCCn2cc(C(=O)NO)nn2)cc1,inactive
2,C[C@@H]1CCCCO[C@@H](CN(C)Cc2ccc(C(F)(F)F)cc2)[C@@H](C)CN([C@H](C)CO)C(=O)c2cc(N(C)C)ccc2O1,inactive
3,C[C@H](CO)N1C[C@H](C)[C@@H](CN(C)CC2CCCCC2)Oc2c(NC(=O)CCCCCC(=O)Nc3ccccc3N)cccc2C1=O,inactive
4,CC(C)C[C@@H]1NC(=O)[C@@H]2C[C@H](C(=O)NCCCCCNC(=O)CS)[C@H](c3ccc(O)cc3)N2C1=O,inactive
5,C[C@H]1CN([C@@H](C)CO)C(=O)Cc2cc(NC(=O)Nc3ccc(C(F)(F)F)cc3)ccc2O[C@H]1CN(C)Cc1ccc(C(=O)O)cc1,inactive
6,CN1CCN([C@H](CNC(=O)C(=O)NCCN2CCOCC2)c2ccc(N(C)C)cc2)CC1,inactive
7,C[C@H]1CN([C@@H](C)CO)C(=O)c2cc(C#CCN(C)C)cnc2O[C@H]1CN(C)C(=O)c1ccc2c(c1)OCO2,inactive
8,C[C@@H]1CN([C@@H](C)CO)C(=O)c2cccc(NS(C)(=O)=O)c2O[C@@H]1CN(C)C(=O)Nc1ccc(C(F)(F)F)cc1,inactive
9,Cc1noc(C)c1NC(=O)N(C)C[C@@H]1Oc2ccc(NS(=O)(=O)c3ccccc3)cc2C(=O)N([C@H](C)CO)C[C@@H]1C,inactive
10,c1ccc(CNc2ccc3c(ccc4c5ccccc5[nH]c34)n2)cc1,active
11,CCCC(=O)Nc1ccc2c(c1)C(=O)N(C)C[C@H](OC)[C@H](C)CN(Cc1ccc(-c3ccccn3)cc1)[C@@H](C)CO2,inactive
12,C[C@@H]1CCCCO[C@@H](CN(C)C(=O)Nc2ccc(F)cc2)[C@@H](C)CN([C@H](C)CO)C(=O)c2cc(NC(=O)Nc3ccc(C(F)(F)F)cc3)ccc2O1,inactive
13,C[C@@H]1CCCCO[C@@H](CN(C)C(=O)Nc2ccc(F)cc2)[C@@H](C)CN([C@@H](C)CO)C(=O)c2cc(NC(=O)Nc3ccccc3)ccc2O1,inactive
14,COc1ccc(NC(=O)N(C)C[C@H]2OCCCC[C@H](C)Oc3ccc(NS(=O)(=O)c4ccccc4)cc3C(=O)N([C@@H](C)CO)C[C@@H]2C)cc1,inactive
15,C[C@H]1CN([C@@H](C)CO)S(=O)(=O)c2ccc(C#Cc3ccncc3)cc2O[C@H]1CN(C)C(=O)C1CCCCC1,inactive
16,O=C(O)c1cc(O)c2c(c1)C(C1c3cc(C(=O)O)cc(O)c3C(=O)c3c(OC4OC(CO)C(O)C(O)C4O)cccc31)c1cccc(OC3OC(CO)C(O)C(O)C3O)c1C2=O (stereo not drawn),active
17,COc1ccc(S(=O)(=O)Nc2ccc3c(c2)CC(=O)N([C@H](C)CO)C[C@H](C)[C@H](CN(C)S(=O)(=O)c2ccc(C)cc2)O3)cc1,inactive
18,CO[C@@H]1CN(C)C(=O)c2cc(NC(=O)NC(C)C)ccc2OC[C@@H](C)N(Cc2ccc(-c3ccccn3)cc2)C[C@@H]1C,inactive
19,C=CC[C@@H](CC(=O)NCCO)C(=O)NC[C@H](OC(=O)[C@H](CC=C)CC(=O)OC(C)(C)C)c1ccccc1,inactive
20,C[C@@H]1CN([C@H](C)CO)C(=O)c2cc(NS(=O)(=O)c3ccccc3)ccc2O[C@@H](C)CCCCO[C@@H]1CN(C)S(=O)(=O)c1ccc(Cl)cc1,inactive
21,C[C@H](CO)N1C[C@H](C)[C@H](CN(C)C(=O)Nc2ccc(C(F)(F)F)cc2)Oc2ccc(NC(=O)Nc3ccc4c(c3)OCO4)cc2C1=O,inactive

row,Structure (SMILES),cytotoxicity call
1,C[C@@H]1CN([C@@H](C)CO)C(=O)c2cccc(NS(=O)(=O)c3ccccc3)c2O[C@@H]1CN(C)S(C)(=O)=O,inactive
2,CCn1c(=S)[nH]c2ccccc21,inactive
3,C[C@@H]1CN([C@@H](C)CO)C(=O)c2cc(C#CCN(C)C)cnc2O[C@@H]1CN(C)C(=O)Nc1ccccc1F,inactive
4,COc1ccc2c3c([nH]c2c1)[C@@H](CO)N(C[C@]13CCN(CC1)CC1CCCCC1)C(=O)Nc1c(noc1C)C,inactive
5,COCCOC(=O)N1C(=O)[C@@]2(c3cc(C#CC4=CCCCC4)ccc31)[C@H](C(=O)N1CCc3cc(OC)c(OC)cc3C1)[C@H]1C(=O)O[C@H](c3ccccc3)[C@H](c3ccccc3)N1[C@@H]2c1ccc(O)cc1,inactive
6,CC(C)NC(=O)Nc1cccc2c1O[C@H](CN(C)Cc1ccc(Oc3ccccc3)cc1)[C@@H](C)CN([C@@H](C)CO)C2=O,active
7,Cc1cccc(CO)n1,inactive
8,COC(=O)[C@H]1CCNCCC1=O,inactive
9,CN1CCN(C(=O)c2nn(C)c3c2CCN(S(C)(=O)=O)C3)CC1,inactive
10,Cc1ccc(S(=O)(=O)Nc2ccc3c(c2)CC(=O)N([C@@H](C)CO)C[C@@H](C)[C@@H](CN(C)Cc2ccncc2)O3)cc1,inactive
11,C[C@@H]1CN([C@H](C)CO)S(=O)(=O)c2ccc(C#CC3CC3)cc2O[C@H]1CN(C)C(=O)C1CCCCC1,inactive
12,C[C@@H]1CN([C@H](C)CO)C(=O)c2cc(NC(=O)Cc3ccccc3)ccc2O[C@H]1CN(C)Cc1ccc(-c2ccccc2)cc1,active
13,C[C@@H]1CN([C@H](C)CO)C(=O)c2cc(NC(=O)Nc3ccc(C(F)(F)F)cc3)ccc2O[C@@H](C)CCCCO[C@@H]1CN(C)S(=O)(=O)c1cn(C)cn1,inactive
14,C[C@@H]1CN([C@@H](C)CO)C(=O)c2cc(NC(=O)Cn3cnnn3)ccc2O[C@@H]1CN(C)Cc1ccc(C(=O)O)cc1,inactive
15,O=C(N[C@@H]1CC=CC[C@H](CC(=O)N(CCO)Cc2ccccc2)C(=O)NCC(c2ccccc2)OC1=O)OCC1c2ccccc2-c2ccccc21 (stereo partly drawn),inactive
16,COc1ccccc1C#Cc1ccc2c(c1)O[C@H](CN(C)Cc1cccnc1)[C@H](C)CN([C@H](C)CO)S2(=O)=O,inactive
17,O=C1O[C@H](c2ccccc2)[C@H](c2ccccc2)N2[C@H]1[C@@H](C(=O)O)[C@]1(C(=O)Nc3ccc(C#CC4(O)CCCCCC4)cc31)[C@H]2c1ccccc1OCCO,inactive
18,COc1ccc([Si](C)(C)[C@H]2[C@H](CCn3cc(CCO)nn3)O[C@@]3(C(=O)N(Cc4cccc(N5C(=O)c6cccc7cccc5c67)c4)c4ccccc43)[C@@H]2C)cc1,inactive
19,C[C@@H]1CCCCO[C@H](CN(C)C)[C@H](C)CN([C@@H](C)CO)C(=O)c2cc(NC(=O)Nc3ccc(C(F)(F)F)cc3)ccc2O1,active
20,C=CCNS(=O)(=O)c1cccc2nonc12,inactive
21,C[C@H]1CCCCO[C@@H](CN(C)C(=O)Nc2ccc(C(F)(F)F)cc2)[C@@H](C)CN([C@@H](C)CO)C(=O)c2cc(NS(=O)(=O)c3ccc(Cl)cc3)ccc2O1,inactive

row,Structure (SMILES),cytotoxicity call
1,C[C@H]1CN([C@@H](C)CO)S(=O)(=O)c2ccc(C#Cc3ccc(F)cc3)cc2O[C@@H]1CN(C)S(C)(=O)=O,active
2,C[C@@H]1CN([C@H](C)CO)C(=O)c2cc(NS(=O)(=O)c3ccc(Cl)cc3)ccc2O[C@@H](C)CCCCO[C@H]1CN(C)C(=O)Nc1ccc(C(F)(F)F)cc1,active
3,CC(=O)Oc1cc2c(c(C)c1OC(C)=O)CC=C1[C@@]2(C)CC[C@@]2(C)[C@H]3C[C@](C)(C(=O)O)CC[C@]3(C)CC[C@]12C,active
4,COC(=O)C1=C(C)NC(C)=C(C(=O)OCCN(C)Cc2ccccc2)C1c1cccc([N+](=O)[O-])c1.Cl (stereo not drawn),inactive
5,C[C@H]1C/C(=C\N(C)C)C(=O)C1=O,active
6,O=C1N(Cc2ccccc2)Cc2ccccc2[C@H]2OC(c3ccc(OCCCO)cc3)=N[C@@]12Cc1ccccc1,inactive
7,C[C@H](CO)N1C[C@H](C)[C@H](CN(C)Cc2ccc(C(F)(F)F)cc2)OCCCC[C@H](C)Oc2ccc(NC(=O)Cc3ccccc3)cc2C1=O,inactive
8,NCCC(=O)N[C@@H](Cc1cnc[nH]1)C(=O)O.[Zn+3],inactive
9,CC(C)OC[C@H]1Cn2c(nc3c2c(=O)n(C)c(=O)n3C)O1,inactive
10,Cc1ccc(=O)n(CC(=O)O)n1,inactive
11,CCS(=O)(=O)N1C[C@]2(CN(C2)C(=O)c2ccc3c(c2)OCO3)c2c(n(c3cc(ccc23)OC)C)[C@H]1CO,inactive
12,COc1ccc(S(=O)(=O)Nc2ccc3c(c2)C(=O)N([C@@H](C)CO)C[C@@H](C)[C@H](CN(C)C(=O)Nc2c(C)noc2C)OCCCC[C@@H](C)O3)cc1,inactive
13,CC(C)NC(=O)[C@@]1(c2ccc([N+](=O)[O-])cc2)CC(=O)N(CC23CC4CC(CC(C4)C2)C3)[C@@H]1c1ccc(CO)cc1I,active
14,C[C@@H]1CCCCO[C@H](CN(C)C)[C@@H](C)CN([C@H](C)CO)C(=O)c2cc(NC(=O)CCCN(C)C)ccc2O1,inactive
15,Cc1ccc(S(=O)(=O)[N-]Cl)cc1.[Na+],inactive
16,COc1ccc(S(=O)(=O)N(C)C[C@@H]2OCCCC[C@H](C)Oc3ccc(NC(=O)CCC(F)(F)F)cc3C(=O)N([C@@H](C)CO)C[C@H]2C)cc1,inactive
17,CCC(=O)NCc1nn(C)c2c1COCC2,inactive
18,C[C@@H]1CN([C@@H](C)CO)C(=O)c2c(c3ccccc3n2C)-c2ccccc2CO[C@H]1CN(C)S(C)(=O)=O,inactive
19,Cc1noc(C)c1S(=O)(=O)Nc1ccc2c(c1)C(=O)N([C@H](C)CO)C[C@H](C)[C@H](CN(C)CC1CC1)O2,inactive
20,COc1ccc(CN(C)C[C@@H]2OCCCC[C@H](C)Oc3ccc(NC(=O)Nc4ccc(C(F)(F)F)cc4)cc3C(=O)N([C@H](C)CO)C[C@@H]2C)cc1,active
21,CC(C)NC(=O)N(C)C[C@H]1OCCCC[C@@H](C)Oc2ccc(NC(=O)Nc3ccc(F)cc3)cc2C(=O)N([C@@H](C)CO)C[C@H]1C,inactive

# Source: the antibiotic and cytotoxicity screens of Wong et al. (2023)
